# Data taken from paper PMC5540273 (PLoS ONE, 2017).
# Legend:
# Settings in all cases: concentration: 1 μM, replicates: in singlicate; n = 1
# [1] = tested on: SGK2
# [2] = tested on: SGK3
# [3] = tested on: SGK
# [4] = tested on: SIK2
# [5] = tested on: SIK
# [6] = tested on: SLK
# [7] = tested on: T1, SNARK
# T1 construct: gene NUAK2
# [8] = tested on: SNRK
# [9] = tested on: SRC
# [10] = tested on: SRMS
# 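Further: KINOMEscan kinase panel screen.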
SMILES,%Inh [1] [%],%Inh [2] [%],%Inh [3] [%],%Inh [4] [%],%Inh [5] [%],%Inh [6] [%],%Inh [7] [%],%Inh [8] [%],%Inh [9] [%],%Inh [10] [%]
O=C(NCc1cccs1)c1cc(C(=O)c2c(Cl)cccc2Cl)c[nH]1 [GW823670],0,0,0,4,4,9,0,0,0,15
Cn1c(=O)c(F)c(Nc2ccc(I)cc2F)c2c(=O)n(OC[C@H](O)CO)cnc21,3,0,0,0,4,0,0,0,11,0
CCC(=O)c1c(-c2ccccc2)c2cc(Cl)ccc2c(=O)n1Cc1cc(S(C)(=O)=O)n(CCC(C)(C)O)n1,4,0,4,7,11,21,1,27,0,0
Cc1nnc(-c2ccc3ncn(-c4ccc(S(C)=O)cc4)c3c2)o1 (centres unmarked),0,0,0,13,20,14,0,0,5,0
Nc1ncnc2c1ncn2-c1cccc(F)c1 [SKF-97560],38,0,37,0,1,18,13,20,22,14
COC(=O)c1c(-c2ccccc2)c2cc(Br)ccc2c(=O)n1Cc1ccc(NC(=O)CCC(=O)O)cc1,18,0,6,0,6,1,0,0,25,0
Cc1ccccc1COc1cc(-n2cnc3cc(Cl)ccc32)sc1C(N)=O [GW813349],6,1,0,0,4,73,4,3,0,0
Nc1nc(-c2ccccc2F)c(-c2ccnc3ccccc23)s1 [GW560459],1,5,15,0,0,4,8,0,0,0
CCC(=O)c1c(-c2ccccc2)c2cc(Cl)ccc2c(=O)n1Cc1cc(C(=O)NC2CC2)n(C)n1,5,10,2,55,1,0,0,0,0,0
COc1ccc(CNC(=O)NC2CCN(c3ccnc(Nc4ccc(F)cc4)n3)C2)cc1 (centres unmarked) [GSK1379706],0,0,0,0,13,9,0,0,0,0
COc1cc2ncn(-c3cc(OCc4ccc(S(C)(=O)=O)cc4)c(C(N)=O)s3)c2cc1OC [GW869979],24,5,40,0,0,29,15,2,11,14
COc1ccc(Nc2nccc(N3CCC(NS(=O)(=O)c4ccc(NC(C)=O)cc4)C3)n2)cc1 (centres unmarked) [GSK1379729],14,0,10,18,2,18,2,9,6,0
Nc1ncnc2c1ncn2-c1cccc2ccccc12 [SKF-97184],21,4,35,0,0,0,0,2,8,17
CC(C)(C)c1ccc(C(=O)Nc2cn3cc(-c4ccccc4)ccc3n2)cc1,0,0,0,66,0,9,0,0,0,0
COc1cc2ncn(-c3cc(OCc4ccncc4Br)c(C(N)=O)s3)c2cc1OC [GW854278],3,16,4,6,26,95.9,0,0,0,0
O=c1cc(N2CCOCC2)nc2n(Cc3ccc(F)c(Cl)c3)ccn12 [GSK2297099],0,19,0,0,0,0,20,0,0,0
CCC(=O)c1c(-c2ccccc2)c2cc(Cl)ccc2c(=O)n1Cc1ccc(C(=O)O)cc1,6,0,1,7,0,0,0,0,0,0
